Measurements reported in the supplement of paper PMC3334620.
Whole data set: some 33,000 sequences, median “E-score (-0.5 to 0.5)” near -0.041, cut for the highest 2% near 0.37. The list comes from a sample in which the highest values are over-represented; it also holds similar and randomly drawn sequences.

These sequences were tested against T1, Ecm22 (UniProt Q05958) (assay: PBM E-score (8-mer binding enrichment) (E-score (-0.5 to 0.5)); higher = stronger / more preferred TF binding). Settings: protein concentration: 200 nM; construct: GST-full length.
T1 sequence: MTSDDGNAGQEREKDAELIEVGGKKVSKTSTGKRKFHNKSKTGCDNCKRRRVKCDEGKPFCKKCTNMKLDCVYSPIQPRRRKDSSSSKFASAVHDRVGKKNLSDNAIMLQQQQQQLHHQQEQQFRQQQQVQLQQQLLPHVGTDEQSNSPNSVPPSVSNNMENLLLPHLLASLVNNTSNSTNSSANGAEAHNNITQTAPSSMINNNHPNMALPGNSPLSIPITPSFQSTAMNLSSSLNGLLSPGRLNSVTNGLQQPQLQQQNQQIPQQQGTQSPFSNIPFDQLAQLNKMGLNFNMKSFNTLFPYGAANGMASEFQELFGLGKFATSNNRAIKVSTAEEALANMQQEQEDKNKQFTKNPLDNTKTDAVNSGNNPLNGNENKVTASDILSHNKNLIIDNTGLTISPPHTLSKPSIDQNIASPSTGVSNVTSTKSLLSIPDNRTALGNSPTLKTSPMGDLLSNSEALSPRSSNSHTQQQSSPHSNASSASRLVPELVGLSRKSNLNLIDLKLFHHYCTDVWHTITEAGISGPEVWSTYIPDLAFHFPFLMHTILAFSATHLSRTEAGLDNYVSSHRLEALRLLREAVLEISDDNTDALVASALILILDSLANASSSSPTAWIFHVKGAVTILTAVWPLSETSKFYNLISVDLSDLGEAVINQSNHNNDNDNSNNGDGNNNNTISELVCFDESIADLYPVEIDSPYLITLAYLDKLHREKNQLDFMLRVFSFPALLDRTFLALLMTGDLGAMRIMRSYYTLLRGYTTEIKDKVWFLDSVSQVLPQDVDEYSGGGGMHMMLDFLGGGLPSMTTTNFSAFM
Method: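 Universal 'all 10-mer' protein binding microarrays (Agilent AMADID 015681) probed with GST-tagged S. cerevisiae TFs (full-length or DBD) made by in vitro transcription/translation (PURExpress), about 100-200 nM. Bound TF was detected with fluorescent anti-GST. Each ungapped 8-mer (which stands for itself and its reverse complement) is scored by the PBM enrichment score (E-score), a modified Wilcoxon-Mann-Whitney statistic from -0.5 to +0.5, computed with the Universal PBM Analysis Suite. Scale: above 0.35 generally sequence-specific binding.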

| Sequence | PBM E-score |
| --- | --- |
| TTAATAAA | 0.169 |
| AATATACA | 0.104 |
| ACCTTTCA | -0.0376 |
| GGTATACC | 0.0922 |
| ACACGGGA | 0.0892 |
| AAAAATGA | -0.0643 |
| CCCTCGTC | 0.119 |
| ATCGTAAC | 0.368 |
| CCGTCGTA | 0.471 |
| AGTATTTA | -0.0192 |
| GGTCGTGA | -0.0346 |
| CGGGTTAC | 0.231 |
| ACGCGAGA | 0.281 |
| AGTACCAA | -0.119 |
| GCAGGTCC | 0.0428 |
| CTCTCCGC | -0.147 |
| ACTGCTGA | -0.19 |
| CGCTACAA | 0.0321 |
| CCCGACCC | 0.092 |
| TCTACGAA | 0.312 |
| CACGTAAC | -0.149 |
| AACGTTTA | 0.319 |
| GGTCGTCA | 0.0226 |
| AACGAAAC | 0.389 |
| CCTCCTTA | 0.032 |

| Sequence | PBM E-score |
| --- | --- |
| CGTATCAC | 0.365 |
| CATTGTCG | 0.0896 |
| CAAGTGCA | -0.24 |
| AATACGGT | 0.21 |
| AAATACGT | 0.0932 |
| CCAAGACA | -0.257 |
| ATTTGAAC | 0.0528 |
| ACTGGGTA | 0.0533 |
| CCGTACGA | 0.445 |
| GATACAAA | 0.163 |
| AATCGTAT | 0.427 |
| ACACGGTC | -0.0081 |
| GCATCGGA | 0.126 |
| ACGACGCA | 0.412 |
| CAAGCCGC | -0.0639 |
| CAGGTACC | -0.126 |
| GGGAACGA | 0.492 |
| TATTACGA | 0.389 |
| ATGATACA | -0.0736 |
| GAGCGGGC | -0.0404 |
| GCGAACAA | 0.148 |
| GCTCTAGA | -0.226 |
| CTGTATAC | 0.207 |
| CTTTACCA | -0.226 |
| TCCAATCA | -0.115 |

| Sequence | PBM E-score |
| --- | --- |
| AATGGGCA | -0.0348 |
| GCCCGTAC | 0.396 |
| CCCCCTGC | -0.162 |
| ACCGAGTA | 0.286 |
| CGGATACA | 0.162 |
| ATAACGAA | 0.185 |
| ACGACGTA | 0.414 |
| GAGTACGA | 0.426 |
| CTTGTGGC | -0.239 |
| CGGCTCCC | -0.0756 |
| CGACGACC | 0.154 |
| GCGTACCA | 0.273 |
| CAGGGGAA | -0.0465 |
| AGTCCGGC | -0.138 |
| ACATCTTG | -0.0408 |
| AACGACGG | 0.444 |
| CACCGTAG | 0.0943 |
| CCTAAAAG | -0.201 |
| AATTGCTA | -0.0544 |
| GTTTACAA | 0.19 |
| TCGTAGCA | 0.419 |
| AATCTGGA | -0.119 |
| GCTACCTA | -0.156 |
| AGGTATAT | -0.117 |
| ACGATACT | 0.313 |

| Sequence | PBM E-score |
| --- | --- |
| AGGTCTAT | 0.0387 |
| ATTTACGA | 0.453 |
| TCACCAAA | 0.0237 |
| ATCGTGTA | 0.25 |
| CATACGAC | 0.451 |
| AAGACGCG | -0.012 |
| GTCCCCCA | -0.157 |
| TTAACGAA | 0.411 |
| GCCCGGCC | -0.229 |
| AACTCTTC | 0.0679 |
| TATACGGA | 0.439 |
| CCGTACCG | 0.455 |
| CGCCGTAG | 0.119 |
| GCCTCGGA | 0.175 |
| CGTTCCGC | 0.458 |
| AGCGTACG | 0.351 |
| ATTGAGGA | -0.0867 |
| GTCGCATA | 0.369 |
| CCCGTTCA | 0.267 |
| AATTTGCT | -0.0782 |
| AGTAAATA | 0.00942 |
| ACGTACCA | 0.306 |
| AGCGTCCC | -0.145 |
| AAGTATCA | -0.115 |
| AGAAGCCA | -0.0549 |

| Sequence | PBM E-score |
| --- | --- |
| ACAATCGC | 0.226 |
| CCGCAACG | 0.377 |
| AAAACGAG | 0.362 |
| GTACGAAA | 0.467 |
| ACCGTTCG | 0.229 |
| CCGACGTA | 0.208 |
| CATCGTCC | 0.0413 |
| AGGTCGTG | -0.13 |
| CGTTCCCA | 0.443 |
| GACGAAGC | 0.0937 |
| ACCGTAAG | 0.212 |
| TCTGGGAA | 0.00899 |
| CATGTACG | 0.399 |
| GGTACCCA | -0.145 |
| GAACTTGC | -0.0845 |
| GAACGATC | 0.432 |
| TGTACAAA | -0.0698 |
| AGACAAAG | 0.0946 |
| AAACGAGG | 0.476 |
| AACGAACA | 0.409 |
| CTGACGTA | 0.132 |
| ATAGGAGC | -0.162 |
| AATCGTTG | 0.165 |
| TCGAGCCA | -0.126 |
| ACTCGGTC | 0.229 |

| Sequence | PBM E-score |
| --- | --- |
| AAATACGA | 0.451 |
| CGTCGTTC | 0.479 |
| TATACTGA | 0.182 |
| GGGTATAC | 0.15 |
| CCGTACCC | 0.433 |
| CAGAATCG | 0.17 |
| AACGACTC | 0.388 |
| ACGACGCT | 0.38 |
| GAGCTTAA | 0.0486 |
| AACGATCC | 0.307 |
| CATCGTAA | 0.381 |
| ACACGACG | 0.251 |
| TCATCGGA | -0.0141 |
| GGACGAAC | 0.111 |
| ATGCACCG | -0.0745 |
| AGGAGAAA | -0.281 |
| ACTACGAT | 0.182 |
| CCTATACG | 0.465 |
| AGTACAGC | -0.113 |
| CCTCGTAA | 0.446 |
| TACGAGAA | 0.462 |
| ACCCTCGC | 0.194 |
| CACTCTCG | 0.174 |
| AACCTTTC | -0.0282 |
| AGCGAACA | 0.198 |

| Sequence | PBM E-score |
| --- | --- |
| GCGAGGCA | 0.296 |
| TATGGGAA | -0.0838 |
| GCCTCTAC | -0.123 |
| GCGTACTA | 0.152 |
| CGTATAAA | 0.477 |
| GCAACGAC | 0.417 |
| TGAACGCA | 0.0733 |
| CTCTACGC | 0.00503 |
| AACGATCT | 0.381 |
| TAATCGGA | 0.16 |
| CTGTCGTA | 0.453 |
| CCGGTACC | -0.103 |
| AGGACCCT | -0.235 |
| AGTGACAT | -0.283 |
| CGTGGCGC | 0.0496 |
| CCTTAGCA | -0.287 |
| GTTCCGTA | 0.389 |
| ACCTCGTC | 0.17 |
| CCTGTACC | -0.0544 |
| CGGGTACA | 0.157 |
| AGTACACG | 0.238 |
| GATGTTGC | 0.00895 |
